# Assay results reported in PubChem BioAssay (NCATS).
# Inconclusive results are not listed. Active and inactive are the calls of the source. Calls follow the shape of the dose curve; as a rule, active = well fitted inhibition curve with a large enough effect; inconclusive = small, poorly fitted or top-dose-only effect; inactive = no such curve, though single readings can be large or run the other way.
# Target: Cytochrome P450 3A4 (Homo sapiens) (UniProt P08684)
# Assay: qHTS Assay for Inhibitors and Substrates of Cytochrome P450 3A4 (AID 884); also: nearly all actives have a fitted effect of over 50% in size
# Conditions: recombinant CYP3A4, Luciferin-PPXE luminescence; series mostly up to 57.1 µM; activity change, negative = inhibition: at the top concentration
# In short: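 Luminescent readout of luciferin produced by CYP3A4 (20 nM) dealkylation of Luciferin-PPXE, 25 uM (its KM). NADPH-driven reaction ran 60 min at RT after 10 min compound preincubation; data scaled to 57 uM ketoconazole as 100% inhibition.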
# % is scaled to controls: 0 for no effect and ±100 for the full control effect; potency is read from the fitted curve at half-maximal effect.
# Cytochrome P450 3A4 (Homo sapiens), sequence (P08684 whole entry, looked up): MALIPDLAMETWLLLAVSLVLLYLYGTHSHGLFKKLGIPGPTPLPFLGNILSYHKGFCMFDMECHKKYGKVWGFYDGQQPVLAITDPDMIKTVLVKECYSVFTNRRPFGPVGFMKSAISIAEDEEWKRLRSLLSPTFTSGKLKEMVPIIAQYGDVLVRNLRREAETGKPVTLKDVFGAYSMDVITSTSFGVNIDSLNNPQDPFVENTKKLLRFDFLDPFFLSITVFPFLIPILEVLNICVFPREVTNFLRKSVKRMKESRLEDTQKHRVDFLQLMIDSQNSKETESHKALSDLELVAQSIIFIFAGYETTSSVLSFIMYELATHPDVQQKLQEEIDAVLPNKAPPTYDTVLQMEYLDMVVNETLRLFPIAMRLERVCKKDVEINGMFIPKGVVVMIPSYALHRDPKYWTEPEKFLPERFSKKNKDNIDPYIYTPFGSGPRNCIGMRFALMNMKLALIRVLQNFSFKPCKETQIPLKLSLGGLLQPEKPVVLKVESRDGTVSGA
Structure (SMILES),"activity change, negative = inhibition",Potency
COC(=O)c1ccc(C23CC4(C2)[C@H](CN(Cc2ccc(C(F)(F)F)cc2)[C@@H]4c2ccccc2)C3c2ccc(Cl)nc2)cc1 (stereo not given in full),-28.9% (inactive),–
COC(=O)[C@@H]1C[C@@]2(O)[C@@H](O)[C@@H](O)[C@@H](O)C[C@H]2N1CC1CC1,-26.7% (inactive),–
CN(C)c1ccc(CNC(=O)[C@@]2(C)C=C[C@@H](Cc3ccccc3)N2C)cc1,-79.9% (inactive),–
C=CCN1CCc2c(cc(O)c(O)c2Cl)C(c2cccc(C)c2)C1 (stereo not given),-23.2% (inactive),–
COC(=O)[C@@H]1C[C@@]2(O)[C@H](O)[C@H](O)[C@H](O)C[C@H]2N1C/C=C/c1ccccc1,-16.6% (inactive),–
CCOC(=O)[C@]1(C(NC(=O)OC)c2cccc(F)c2)CCCC1=O (stereo not given in full),-16.9% [at 11.4 µM] (inactive),–
Nc1cccc(B(O)O)c1,-20.1% (inactive),–
CN(C)/C=N/c1cc(=O)[nH]c(=O)n1C,7.82% (inactive),–
CC(C)Cn1c(N)c(C(=O)COC(=O)c2cc(C3CC3)nc3ccccc23)c(=O)n(C)c1=O,-20.4% (inactive),–
COC(=O)CC1Oc2cc3oc4c(c3cc2O1)C(=O)CC(C)(C)C4 (stereo not given),16.3% (inactive),–
COC(=O)[C@@H]1C[C@@]2(O)[C@@H](O)[C@@H](O)[C@@H](O)C[C@H]2N1Cc1ccc(-c2ccccc2)cc1,-15.1% (inactive),–
COC(=O)[C@@H]1C[C@@]2(O)[C@@H](O)[C@@H](O)[C@@H](O)C[C@H]2N1C/C=C/c1ccccc1,-37.6% (inactive),–
C/C(CCN1CCCCc2nc(C)c(C)cc21)=N\OC[C@@H](O)COCc1ccco1,–,3.98 µM (active)
NC(=O)NCC1CC1,-15.7% (inactive),–
COC(=O)[C@@H]1C[C@@]2(O)[C@H](O)[C@H](O)[C@H](O)C[C@H]2N1CC1CC1,-14.1% (inactive),–
C#CCCCO/N=C1/C[C@@H](O)[C@@H](O)[C@@H]2[C@H]3C(=O)N(c4ccc(F)cc4F)C(=O)[C@@H]3CC[C@H]12,–,3.98 µM (active)
Cn1c(=O)c(C(=O)COC(=O)c2cc(C(F)(F)F)nc3c(C(F)(F)F)cccc23)c(N)n(Cc2ccccc2)c1=O,-27.7% (inactive),–
Cc1cc(C(=O)O)sc1C(N)C(=O)O (stereo not given),-25.7% (inactive),–
COC(=O)CC1Oc2cc3oc4c5ccccc5oc(=O)c4c3cc2O1 (stereo not given),-0.639% (inactive),–
OB(O)c1ccc(B(O)O)cc1,-24.2% (inactive),–
C#CC(C)OC(=O)C(C)NC(=O)c1ccccc1 (stereo not given),-13.5% (inactive),–
CO[C@@H]1COC(=O)CCC[C@@H](C)[C@H](OC)COC(=O)[C@H](Cc2ccccc2)NC(=O)C/C=C\[C@H]1C,–,3.98 µM (active)
OB(O)c1ccc(Br)cc1,-29.4% (inactive),–
CN(C)/C=N/c1cc(=O)[nH]c(=O)n1CC1CC1,-3.92% (inactive),–
COC(=O)[C@@H]1C[C@H]2CC[C@H](O)C[C@H]2N1Cc1ccc(N2CCN(C)CC2)cc1,-20.9% (inactive),–
